TTR transcr act – TTR transcription activation, primary screen; actives 1.3% (n = 92,000); SH-SY5Y TTR promoter Gaussia luciferase, luminescence; 100% = recombinant luciferase protein wells; activation, % at 16.7 µM; AID 1117267;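 active = activation above the mean of all tested compounds plus 3 SD, cut at about 9.5% in these data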;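 note: cells exposed to compounds for one day before reading; 0% = median of all test compound wells on the plate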
TTR inh HuH7 – HuH7 TTR transcription inhibition, counter-screen; shares compounds with TTR transcr act; HuH7 TTR promoter-Gaussia luciferase reporter, luminescence; inhibition, % at 16.7 µM; actives 4% (n = 1,100); AID 1117279;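 active = average inhibition above the solvent-only control wells' mean plus 3 SD, cut at about 15% in these data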;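 note: 0% = cells with DMSO only and 100% = cells with inhibitor control FD; inhibitors lower well luminescence so higher value means more inhibition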
TTR up confirm – human TTR transcription activation, confirmation; shares compounds with TTR transcr act; SHSY5Y TTR promoter Gaussia luciferase, luminescence; 100% = purified Lucia enzyme wells, no cells; activation, % at 16.7 µM; 1,100 tested, under 10 active; AID 1117280;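 active = mean activation above a set limit taken from the earlier primary screen, cut at about 11% in these data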;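 note: 0% = DMSO-treated cells and 100% = recombinant Lucia luciferase without cells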
The depositor's hits bear a star. This is one part of a sample in which hits are shown more often than they occur.

SMILES | TTR transcr act | others
COc1cc(OC)cc(C(=O)Nc2ccccc2N2CCOCC2)c1 | -1
O=C(Nc1ccc(C(O)(C(F)(F)F)C(F)(F)F)cc1)c1ccc(F)cc1Cl | -2
COc1ccc(C(=O)NCCNc2ccc([N+](=O)[O-])cc2)cc1 | 3
Cc1ccc(S(=O)(=O)Nc2nsc(N)n2)cc1 | 1
CCc1ccccc1NC(=O)C1CCCN1S(=O)(=O)c1ccc2c(c1)n(C)c(=O)c(=O)n2C (centres undefined) | 18* | TTR inh HuH7=-15;TTR up confirm=0
Cc1cccc(C)c1NC(=O)COC(=O)c1cc(=O)[nH]c2ccccc12 | -2
Cc1ccc(CC(=O)NC(C)CCc2ccccc2)cc1 (centres undefined) | 4
CCOc1ccc(/C(O)=C2\C(=O)C(=O)N(CCOCCO)C2c2ccccc2OC)cc1 (centres undefined) | 0
O=C(O)CCCc1nc2ccccc2s1 | -2
CCc1ccccc1NC(=O)c1ccc(OCc2c(C)noc2C)cc1 | 49* | TTR inh HuH7=-12;TTR up confirm=1
CCOC(=O)C1C(=O)CC(C)(O)C(C(=O)OCC)C1c1ccc(SC)cc1 (centres undefined) | -2
O=C(Cc1nnc(NC(=O)Nc2ccc(F)cc2)s1)Nc1ccccc1 | 3
CCCNC(=O)c1cc2c(c(-c3cccc(-c4cc5ccccc5o4)c3)n1)[C@H](CCO)N(C(=O)NC(C)C)C2 | -3
Cc1ccc(S(=O)(=O)n2c(N)nc3cc(C)c(C)cc32)cc1 | 2
c1ccc2cc(Cn3ccc4ccc(-c5ccc6cc[nH]c6c5)cc43)ccc2c1 | 0
O=C(Nc1ccc2oc(-c3ccncc3)nc2c1)c1ccc(Br)o1 | 10* | TTR inh HuH7=-10;TTR up confirm=-1
COC(=O)[C@]12C[C@H](CC(=O)NCc3ccc(C)o3)C(=O)N(Cc3ccc(Cl)cc3Cl)C1=C[C@H](C(C)C)O[C@@H]2C1CC1 | -1
COc1cc(-c2csc(N3CCC(C(N)=O)CC3)n2)cc(OC)c1OC | 2
Cc1ccccc1CN1C(=O)C(O)(CC(=O)c2ccncc2)c2ccccc21 (centres undefined) | -3
CCCCN1CCS(=O)(=O)N(Cc2ccc(Cl)cc2)C(C(=O)OC)C1 (centres undefined) | 3
CC1(c2nnnn2Cc2ccccc2)CN(S(C)(=O)=O)CC(=O)N1Cc1cccs1 (centres undefined) | -1
CC1C(C#N)=C(N)OC2=C1C(=O)CC(c1ccccc1)C2 (centres undefined) | 15* | TTR inh HuH7=-14;TTR up confirm=-1
C/C(=N\NC(=O)Cc1cccn1C)c1ccco1 | 0
O=C(NCc1ccccc1)NC(=O)c1ccc(Cl)cc1 | 25* | TTR inh HuH7=-10;TTR up confirm=0
FC(F)(F)Oc1ccc(Cn2ccc3ccc(-c4ccc5ccn(Cc6ccccc6)c5c4)cc32)cc1 | -1
SMILES | TTR transcr act | others
N#Cc1cccc(NC(=O)O[C@@H]2CC[C@@]34CCCN3C(=O)CCC[C@H]4C2)c1 | 2
Clc1ccc([C@H]2OC[C@@]3(CNCc4ccc5c(c4)OCO5)CS[C@H](c4ccc(Cl)cc4)N23)cc1 | 1
COc1cccc(C(=O)NOCc2ccc(C)cc2)c1OC | 9.7* | TTR inh HuH7=-7;TTR up confirm=-1
Cc1ccccc1C(=O)N1CCC[C@H]1C(=O)N1CCC[C@H]1C(=O)NCc1ccccn1 | 14* | TTR inh HuH7=-5;TTR up confirm=-1
CCCCCCN1C[C@H](n2cc(-c3ccc(F)cc3)nn2)[C@@H](O)C[C@@H]1c1ccc(C)cc1 | -1
O=C(Nc1ccc(OC(F)(F)F)cc1)Nc1nc2ncccn2c1-c1ccc(C(F)(F)F)cc1 | 1
O=C(NN1C(=O)C2C3C=CC(C3)C2C1=O)c1ccccc1 (centres undefined) | 0
Cc1ccc(CS(=O)(=O)c2nsc(C)c2C#N)cc1 | 19* | TTR inh HuH7=-3;TTR up confirm=0
C[C@H]1CN([C@@H](C)CO)S(=O)(=O)c2ccc(-c3cncnc3)cc2O[C@H]1CN(C)C(=O)NC1CCCC1 | 0
CC(=O)Nc1ccc(S(=O)(=O)Nc2ccc3ccccc3n2)cc1 | -1
O=C(Nc1ccc2c(c1)OCO2)C1CC(=O)N(CCc2ccccc2)C1 (centres undefined) | -2
O=C(NCc1ccccc1Cl)O[C@H]1CC[C@@]23CCCN2C(=O)CCC[C@H]3C1 | 0
CC(C)(N[C@@H](Cc1c[nH]c2ccccc12)C(=O)NCCc1c[nH]c2ccccc12)C(=O)NC1CCCCC1 | -3
CN1C(=O)[C@H]2[C@@H](c3ccccc3)N[C@]3(CCCN(Cc4ccco4)C3=O)[C@H]2C1=O | 10* | TTR inh HuH7=-7;TTR up confirm=1
CN(C)c1ccc(NC(=O)CSc2nnc(-c3cnccn3)n2C)cc1 | 0
CC1(C(=O)Nc2ccc3c(c2)OCCO3)CCC(=O)N1CC(F)(F)F (centres undefined) | -2
COC(=O)[C@@]1(C)[C@H]2C(=O)N(Cc3ccccc3)C(=O)[C@H]2[C@H]2CN(C)C(=NC3CCCCC3)N21 | 5
COC(=O)[C@]12C[C@H](CC(=O)NCc3ccccc3)C(=O)N(Cc3cccc4ccccc34)C1=C[C@H](COCc1ccccc1)O[C@@H]2C | 0
COc1ccc(/C=C/c2nnc(NC(=O)COc3cccc(C)c3)s2)cc1 | 1
OC(CN1CCN(c2ccccn2)CC1)Cn1c2ccc(Cl)cc2c2cc(Cl)ccc21 (centres undefined) | 36* | TTR inh HuH7=-6;TTR up confirm=1
COC(=O)[C@]12C[C@H](CC(=O)N3CCC(c4ccccc4)CC3)C(=O)N(CCc3ccc(OC)c(OC)c3)C1=C[C@H](COCc1ccccc1)O[C@@H]2C | -1
CSC1=NCCN1C(=O)Cc1ccc(F)cc1 | 10* | TTR inh HuH7=-2;TTR up confirm=-1
O=C(CSc1nnc(NC(=O)c2ccco2)s1)NCc1ccc2c(c1)OCO2 | 21* | TTR inh HuH7=-7;TTR up confirm=1
O=C(OCc1cn(Cc2cccc(C(F)(F)F)c2)nn1)N1CCOCC1 | 1
C[C@H]1[C@H](N(Cc2cccs2)Cc2cccs2)CC[C@@]23CCCN2C(=O)CCC[C@@H]13 | 1
SMILES | TTR transcr act | others
COC(=O)[C@]12CCCCC=C1N(Cc1ccc(OC)cc1)C(=O)[C@@H]2CC(=O)N1CCN(C(=O)C2CC2)CC1 | 1
Fc1cccc(F)c1-c1nc2c(s1)CCc1onc(-c3ccc(Br)cc3)c1-2 | -1
Cc1ccc([N+](=O)[O-])cc1N=C(c1cccc([N+](=O)[O-])c1)N1CCOCC1 | 15* | TTR inh HuH7=-8;TTR up confirm=1
CCN(C(=O)[C@@H](C1CC1)[C@@H](O)c1ccc(Cl)cc1)c1ccccc1 | 2
Clc1ccc2c(c1)c1ccccc1n2CN1CCOCC1 | 22* | TTR inh HuH7=-8;TTR up confirm=0
C[C@H]1[C@H](NC(=O)c2ccc(Cl)cc2)CC[C@@]23CCCN2C(=O)CCC[C@@H]13 | 0
Cc1nnc(NS(=O)(=O)c2ccc(Br)cc2)s1 | 1
Cc1ccc(SCCN2CCN(C)CCC2=O)cc1 | 0
O=C(CCc1ccccc1)NCCCN1CCOCC1 | 1
COc1ccc(/C=C/C(=O)C2CC2)cc1Cn1nc(C)c([N+](=O)[O-])c1C | -1
COC(=O)C1CCN(C2CN(Cc3ccc(C)cc3)S(=O)(=O)C2)CC1 (centres undefined) | -2
Cc1ccc2cccc(OCC(=O)N(C)CC(=O)Nc3ccc(F)cc3)c2n1 | 4
Cc1cccc(Nc2nc(N)c([N+](=O)[O-])c(N3CCN(C)CC3)n2)c1 | 1
O=C(/C=C/[C@H]1O[C@@H](n2cnc3c(NC(=O)c4ccccc4)ncnc32)[C@H](O)[C@@H]1O)NCCc1c[nH]c2ccccc12 | -1
